About 83,000 compounds went through this panel and 20% of them were active in at least one assay; those are over-represented in the sample as a whole.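 Cell lines were cultured in 96-well plates, exposed to a single compound concentration, and assessed for percent growth 48 hours later.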 Calls of active or inactive are those of the source. Rule for the calls: active = growth percent below 10; inactive = the rest.
Experiments:
Test in all cases: NCI-60 one-dose screen, 48 h (100 = growth as untreated, 0 = no growth, -100 = all killed)
Settings in all cases: 10 µM unless noted
NCI-H23 lung = test system: NCI-H23 lung
NCI-H226 lung = test system: NCI-H226 lung
NCI-H322M lung = test system: NCI-H322M lung
HOP-62 NSCLC = test system: HOP-62 NSCLC
NCI-H460 lung = test system: NCI-H460 lung
HOP-92 NSCLC = test system: HOP-92 NSCLC
NCI-H522 lung = test system: NCI-H522 lung
A549/ATCC NSCLC = test system: A549/ATCC NSCLC
786-0 renal = test system: 786-0 renal
COLO 205 colon = test system: COLO 205 colon
DU-145 prostate = test system: DU-145 prostate
K-562 leukemia = test system: K-562 leukemia
MALME-3M melanoma = test system: MALME-3M melanoma
MDA-MB-231 breast = test system: MDA-MB-231 breast
RXF 393 renal = test system: RXF 393 renal
SF-268 CNS = test system: SF-268 CNS
SF-295 CNS = test system: SF-295 CNS
SF-539 CNS = test system: SF-539 CNS
UACC-257 melanoma = test system: UACC-257 melanoma
M14 melanoma = test system: M14 melanoma

Measured: growth

Cc1cc(C)c(CBr)c(C)c1
inactive: NCI-H23 lung 100% | NCI-H226 lung 92.8% | NCI-H322M lung 92.4% | HOP-62 NSCLC 104% | NCI-H460 lung 109% | HOP-92 NSCLC 87.5% | NCI-H522 lung 90.2% | A549/ATCC NSCLC 95.1% | 786-0 renal 99.2% | COLO 205 colon 107% | DU-145 prostate 107% | K-562 leukemia 107% | MALME-3M melanoma 99.3% | MDA-MB-231 breast 106% | RXF 393 renal 100% | SF-268 CNS 105% | SF-295 CNS 101% | SF-539 CNS 93.5% | UACC-257 melanoma 96.8% | M14 melanoma 109%

COc1ccc(C2=CC(c3ccc(OC)c(OC)c3)c3c(c4ccccc4oc3=O)O2)cc1OC (stereo not given)
inactive: NCI-H23 lung 63.4% | NCI-H226 lung 89.5% | NCI-H322M lung 35.8% | HOP-62 NSCLC 49% | A549/ATCC NSCLC 39.4% | 786-0 renal 25.7% | MALME-3M melanoma 75.3% | MDA-MB-231 breast 27.8% | RXF 393 renal 33.2% | SF-268 CNS 38.7% | UACC-257 melanoma 66.9% | M14 melanoma 12.9%
active: NCI-H460 lung 9.23% | HOP-92 NSCLC -12.5% | NCI-H522 lung -43.7% | COLO 205 colon 9.01% | DU-145 prostate 9.25% | K-562 leukemia 1.17% | SF-295 CNS -54.4% | SF-539 CNS -17.8%

O=C(CC1(O)C(=O)N(Cc2ccccc2)c2ccc(F)cc21)c1ccc(C(=O)NCC2CCC3(CC2)OOC2(CCCCC2)OO3)cc1 (stereo not given)
active: NCI-H23 lung -70.8% | NCI-H226 lung -43.2% | HOP-62 NSCLC -56.6% | NCI-H460 lung -51.8% | HOP-92 NSCLC -71.8% | NCI-H522 lung -43.1% | A549/ATCC NSCLC -52.4% | 786-0 renal -67% | COLO 205 colon -63.3% | DU-145 prostate -94.3% | K-562 leukemia -42.7% | MALME-3M melanoma -69.2% | MDA-MB-231 breast -74% | RXF 393 renal -80.4% | SF-268 CNS -60.3% | SF-295 CNS -14.1% | SF-539 CNS -84.8% | UACC-257 melanoma -2.89%
inactive: NCI-H322M lung 50.1% | M14 melanoma 15.3%

O=[N+]([O-])/C=C\c1ccc(Cl)c(Cl)c1
active: MALME-3M melanoma -0.637% | RXF 393 renal -79.8% | M14 melanoma -9.23%
inactive: NCI-H23 lung 77% | NCI-H226 lung 73.8% | NCI-H322M lung 105% | HOP-62 NSCLC 95.6% | NCI-H460 lung 67.2% | HOP-92 NSCLC 59.2% | NCI-H522 lung 74% | A549/ATCC NSCLC 57.5% | 786-0 renal 74% | COLO 205 colon 41.1% | DU-145 prostate 70% | K-562 leukemia 11.8% | MDA-MB-231 breast 74.8% | SF-268 CNS 69.2% | SF-295 CNS 98.8% | SF-539 CNS 65.2% | UACC-257 melanoma 69.6%

Clc1cccc(NCOOC2(OOCNc3cccc(Cl)c3)CCCCCC2)c1
inactive: NCI-H23 lung 69% | NCI-H226 lung 102% | NCI-H322M lung 96.2% | HOP-62 NSCLC 87.4% | NCI-H460 lung 102% | HOP-92 NSCLC 57.5% | NCI-H522 lung 81.6% | A549/ATCC NSCLC 92.8% | 786-0 renal 47.3% | COLO 205 colon 113% | DU-145 prostate 103% | K-562 leukemia 32.6% | MALME-3M melanoma 97% | MDA-MB-231 breast 103% | RXF 393 renal 114% | SF-268 CNS 94.3% | SF-295 CNS 90.4% | SF-539 CNS 86.8% | UACC-257 melanoma 112% | M14 melanoma 97.3%

COc1cccc(/C=C/[N+](=O)[O-])c1
inactive: NCI-H23 lung 43.3% | NCI-H226 lung 65.2% | NCI-H322M lung 88.8% | HOP-62 NSCLC 89.9% | NCI-H460 lung 100% | HOP-92 NSCLC 78.9% | NCI-H522 lung 63.2% | A549/ATCC NSCLC 61.2% | 786-0 renal 54.6% | COLO 205 colon 19.5% | MALME-3M melanoma 89.8% | MDA-MB-231 breast 87.6% | SF-268 CNS 78.2% | SF-295 CNS 84.3% | SF-539 CNS 50.8% | UACC-257 melanoma 83.1% | M14 melanoma 12.3%
active: DU-145 prostate -2.85% | K-562 leukemia 7.02% | RXF 393 renal -60.7%

COc1ccc(/C=C\c2cc(OC)c(OC)c(OC)c2)c(NS(=O)(=O)c2ccc(Cl)cc2)c1O
active: NCI-H460 lung 8.23% | NCI-H522 lung -36% | DU-145 prostate -13.3% | K-562 leukemia 9.26% | MDA-MB-231 breast 8.54% | SF-295 CNS 0.936% | SF-539 CNS 2.9%
inactive: NCI-H23 lung 21.8% | NCI-H226 lung 18.4% | NCI-H322M lung 40.8% | HOP-62 NSCLC 49.8% | HOP-92 NSCLC 48.3% | A549/ATCC NSCLC 16.7% | 786-0 renal 25.5% | COLO 205 colon 20.9% | MALME-3M melanoma 58% | RXF 393 renal 37.2% | SF-268 CNS 16.2% | UACC-257 melanoma 39.1% | M14 melanoma 12.8%
